Several values for one entry are separate records, joined by “and”; a condition that tells them apart may be missing. Equal entries are not always repeated. Screen size: about 16,000 compounds; about 5,700 (36%) were called active. Inconclusive results (about 24%) are left out. Some of the results follow. A number with no mark means an inactive call. Calls come from the whole dose curve; as a rule, active = well fitted curve in the direction sought with a large enough effect; inconclusive = small, poorly fitted or top-dose-only effect, or effect the other way; inactive = no such curve, though single readings can be large or run the other way.

These results are taken from PubChem BioAssay AID1851 (National Center for Advancing Translational Sciences (NCATS), 2009).
% is set by controls: 0 for no effect and ±100 for the full control effect.

Sequence of Cytochrome P450 1A2 (Homo sapiens) (P05177 whole entry, looked up): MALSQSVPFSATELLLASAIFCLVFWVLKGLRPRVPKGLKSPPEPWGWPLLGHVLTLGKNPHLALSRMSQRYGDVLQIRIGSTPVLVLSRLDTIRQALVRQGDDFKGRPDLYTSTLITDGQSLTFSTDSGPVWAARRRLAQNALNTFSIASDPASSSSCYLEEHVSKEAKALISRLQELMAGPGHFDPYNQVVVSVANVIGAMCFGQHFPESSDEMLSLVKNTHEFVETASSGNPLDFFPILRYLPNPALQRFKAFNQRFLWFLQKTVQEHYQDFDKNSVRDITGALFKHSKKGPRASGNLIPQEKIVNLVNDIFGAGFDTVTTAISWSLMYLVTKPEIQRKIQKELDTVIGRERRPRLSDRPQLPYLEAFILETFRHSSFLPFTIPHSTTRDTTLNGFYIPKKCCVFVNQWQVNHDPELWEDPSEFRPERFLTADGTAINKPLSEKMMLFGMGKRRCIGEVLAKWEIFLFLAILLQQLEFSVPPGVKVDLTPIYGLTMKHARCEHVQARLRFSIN

This experiment addresses Cytochrome P450 1A2 (Homo sapiens) (UniProt P05177). Description: Cytochrome panel assay with activity outcomes. The settings on record: recombinant CYP, pro-luciferin dealkylation, luminescence, p450-cyp1a2; series mostly up to 57.1 µM.
Consider `C=C(C)CNCCN`, for which the activity, negative = inhibition is 2.24% [at 2.29 µM].
For orientation: AC50 means the concentration giving half of the maximal activity seen. In the case of `CC[C@@H]1OC(=O)[C@H](C)[C@H](O[C@@H]2C[C@](C)(OC)[C@H](O)[C@H](C)O2)[C@H](C)[C@H](O[C@@H]2O[C@@H](C)C[C@@H](N(C)C)[C@@H]2O)[C@](C)(O)C[C@H](C)[C@@H]2N[C@H](COCCOC)O[C@H]([C@@H]2C)[C@]1(C)O`, the AC50 result was “inactive”.
Same read-out and setting: then `Cc1ccc(S(N)(=O)=O)cc1NC(=O)/C=C/c1cccs1`, with 12.6 µM (active); and `COc1ccc2[nH]cc(CCNc3ncncc3-c3ccccc3OC)c2c1`, with 2.51 µM (active).
The same measure, in the same setting: for `Cc1ccc(Cn2ccc(NC(=O)c3cc4nc(-c5ccco5)cc(C(F)(F)F)n4n3)n2)cc1` the value was “inactive”; for `CSc1ccc(CNc2ccccc2)cc1`, 25.1 µM (active); for `CS(=O)(=O)c1ccc(Cn2c3c(c4cc(F)cc(F)c42)CCC[C@H]3CC(=O)O)cc1`, “inactive”.
Same read-out and setting: for `Cc1ccc(OC[C@H](O)[C@H](C)NC(C)C)c2c1CCC2` the value was 1.58 µM (active) and 398 nM (active).
Take `O=C(Nc1ccc(Cl)cc1)OCCn1nnnc1C(c1ccccc1Cl)N1CCOCC1` (stereo not drawn): the half-maximal activity concentration (AC50) is 15.8 µM (active).
Same read-out and setting: then `CON1C(=O)C(=O)N(OC)C2CCCCC21` (stereo not drawn), with “inactive”.
With `COC(=O)c1ccc(Cl)c(NC(=O)c2ccc(-c3ccccc3)cc2)c1`, the AC50 entry is “inactive”.
On to `Cc1ccc([N+](=O)[O-])cc1NC(=S)NC(=O)CC(C)(C)C`, for which the AC50 is 2 µM (active).
For `CC(=O)OC[C@@H]1O[C@@H](O/N=C2/C[C@@H](O)[C@@H](O)[C@@H]3[C@@H]4C(=O)N(C[C@@H]5CCCO5)C(=O)[C@H]4CC[C@H]23)[C@H](OC(C)=O)[C@H](OC(C)=O)[C@@H]1OC(C)=O`, the activity, negative = inhibition is -5.84% [at 11.4 µM].
In the case of `CC(C)CO/N=C1/C[C@@H](O)[C@@H](O)[C@@H]2[C@@H]3C(=O)N([C@@H](C)c4ccccc4)C(=O)[C@H]3CC[C@H]12`, the activity, negative = inhibition was 4.53% [at 11.4 µM].
As to `C[C@H]1/C=C\CC(=O)OC[C@H](C)C(=O)N2CCC[C@@H]2C(=O)OC1`, the activity, negative = inhibition is 7.07% [at 11.4 µM].
In the case of `COc1ccc(NC(=O)C23CC4CC(C2)CC(n2cnc(Br)n2)(C4)C3)c(C)c1`, the AC50 entry is “inactive”.
Same read-out and setting: then `Cc1noc(C)c1-c1nc(N2CCN(C)CC2)c2ccccc2n1`, with 0.316 µM (active); and `COC(=O)[C@@]1(Cc2ccccc2)[C@H]2c3cc(C(=O)N4CCCC4)n(CC4CC4)c3C[C@H]2CN1C(=O)c1ccccc1`, with “inactive”.
Same read-out and setting: for `COc1ccccc1NS(=O)(=O)c1cccc(C(=O)OCC(=O)Nc2cc(C)on2)c1` the value was 14.1 µM (active); for `CCCc1nnc(SCC(=O)N2CCCCC2)n1CC1CCCO1` (stereo not drawn), “inactive”.
The same measure, in the same setting: then `Cc1ccc(C2Nc3ccccc3C(=O)N2Cc2ccco2)cc1` (stereo not drawn), with 15.8 µM (active); and `Cc1nc2ccccc2n1CC(=O)N/N=C\C=C\c1ccccc1`, with 5.01 µM (active); and `CCCCOC(=O)CCc1c(C)[nH]c(=O)c(C#N)c1C`, with “inactive”.
Regarding `N#CCSc1nc2cc(C(=O)N3CCCC3)ccc2c(=O)n1Cc1ccccc1`, the concentration at half-maximal activity (AC50) was 15.8 µM (active).
With `O=C1CCCN1c1ccc(S(=O)(=O)Oc2cccc(Cl)c2)cc1[N+](=O)[O-]`, the AC50 was 15.8 µM (active).
`O=C(c1cnccn1)N1CCC2(CCCN(c3ncccn3)C2)CC1`: the AC50 result is “inactive”.
In the case of `Cc1ccccc1OCCNC(=O)c1ccccc1Sc1ccccc1C#N`, the AC50 was 14.1 µM (active).
With `Cc1ccccc1-n1cnc2cc(NCc3cccs3)ccc21`, the concentration at half-maximal activity (AC50) is 5.62 µM (active).
`COc1ccc(OC)c(NC(=O)c2cc3n(n2)C(C(F)(F)F)CC(c2ccc4c(c2)OCO4)N3)c1` (stereo not drawn): the AC50 was 0.316 µM (active).
Still for that read-out and setting: then `C[N+]1(C)C[C@@H](O)C[C@@H]1C(=O)[O-]`, with “inactive”; and `CN(Cc1ccco1)c1ncnc2ccc(-c3cccnc3)cc12`, with 0.316 µM (active); and `Cc1ccc(C(=O)COC(=O)c2ccc3c(c2)C(=O)N(c2cccc4ncccc24)C3=O)cc1C`, with “inactive”.
The same measure, in the same setting: for `COc1ccc2nccc(C(=O)O)c2c1` the value was “inactive”.
In the case of `CCNC(=S)NNC(=O)c1cc(C2CC2)nc2ccccc12`, the AC50 was 8.91 µM (active).
The same measure, in the same setting: then `COc1cccc(/C(O)=C2/C(=O)C(=O)N(c3ccccn3)C2c2ccc(OC)c(OC)c2)c1` (stereo not drawn), with “inactive”; and `CC(C)CNC(=S)N1CCN(C)CC1`, with “inactive”.
The same measure, in the same setting: for `CCc1c(O)nc2sc3ccccc3n2c1=O` the value was 15.8 µM (active).
`Cc1ccc(S(=O)(=O)O[C@H]2C[C@@H](C(C)(C)C)CC[C@@H]2c2ccccc2)cc1`: the activity, negative = inhibition was -22.8% [at 2.29 µM].
As for `CC(C)=NOCc1ccc(-c2cc(-c3ccccc3)no2)cc1`, the activity, negative = inhibition was -4.03% [at 11.4 µM].
As for `C[C@@H](O)[C@H]1C(=O)N2C(C(=O)O)=C(S[C@@H]3CN[C@H](C(=O)N(C)C)C3)[C@H](C)[C@H]12`, the AC50 entry is “inactive”.
On the same count and under the same terms, then `CN1C(=O)/C(=N\OC(=O)c2cccc3ccccc23)c2ccccc21`, with 7.08 µM (active); and `COc1ccc(C(C(=O)NC2CCCCC2)N(C(=O)CCCC(=O)Nc2ccccn2)c2ccc3c(c2)OCCO3)cc1` (stereo not drawn), with “inactive”.
On to `O=C(NOC(=O)c1cc(Br)ccc1Cl)c1cccs1`, for which the AC50 result is “inactive”.
As for `O=[N+]([O-])c1ccc(N2CCOCC2)nc1`, the AC50 was 11.2 µM (active).
For the molecule `COc1ncc2nc(-c3cn(C)c4ccccc34)c(=O)n(CCC#N)c2n1`, the half-maximal activity concentration (AC50) was 5.01 µM (active).
Regarding `COCCNc1ccnc(-c2ccccc2C)n1`, the AC50 is 12.6 µM (active).
`Cn1c(=O)c2[nH]c(CCC(=O)O)nc2n(C)c1=O`: the activity, negative = inhibition was -3.23% [at 11.4 µM].
Same read-out and setting: for `CCN1C(=O)[C@H]2[C@H]3[C@H](O)[C@H](O)C/C(=N/OC)[C@@H]3CC[C@@H]2C1=O` the value was -3.89% [at 11.4 µM].
Consider `CN1CC[C@@]2(CCN3CCc4c(oc5ccccc45)[C@@H]3C2)N(C)C1=O`, for which the AC50 result was “inactive”.
Same read-out and setting: then `CCS(=O)(=O)NCCc1cc2ccc(C)cc2[nH]c1=O`, with 20 µM (active).
For the molecule `Cc1cc2c(nc1C)CCCCN2C[C@H](C)O/N=C\[C@@H](C)[C@H](OCc1ccccc1)C(C)C`, the activity, negative = inhibition was -17.4% [at 11.4 µM].
`CN1c2ccccc2Oc2c(c(=O)n(C)c(=O)n2C)C1c1cccc([N+](=O)[O-])c1` (stereo not drawn): the AC50 entry was “inactive”.
The same measure, in the same setting: then `CC(C)C(NC(=O)C1CCCCC1)C(=O)NCc1ccccn1` (stereo not drawn), with “inactive”; and `Cc1ccc(S(=O)(=O)CCc2nnc(NC(=O)COc3cccc(C)c3)s2)cc1`, with “inactive”; and `O=C(O)c1nc(-c2ccccc2)[nH]c1C(=O)O`, with 1 µM (active).
Still for that read-out and setting: for `CCCCCCC(C)n1cc(C(C)=O)c(=O)[nH]c1=O` (stereo not drawn) the value was “inactive”.
Still for that read-out and setting: then `O=c1n(CCCN2CCN(c3cccc(Cl)c3)CC2)nc2ccccn12`, with “inactive”; and `S=C(NCCSCc1c(Cl)cccc1Cl)Nc1ccccc1`, with 1.41 µM (active); and `Cc1ccc(Nc2c([N+](=O)[O-])ccc3c2=NC2(CCCCC2)N=3)cc1`, with 15.8 µM (active).
In the case of `CCCCNc1ccc(C(=O)OCCOCCOCCOCCOCCOCCOCCOCCOCCOC)cc1`, the activity, negative = inhibition is 3.14% [at 25.6 µM].
Take `CCOC(=O)CSc1nnc(Cc2cc(=O)[nH]c(=O)[nH]2)n1-c1cccc(OC)c1`: the AC50 entry was “inactive”.
Consider `COc1ccc2c(c1)C(c1ccc([N+](=O)[O-])cc1)=NNC(c1ccco1)=N2`, for which the AC50 is 5.01 µM (active).
The same measure, in the same setting: then `Cc1ccc(S(=O)(=O)NC(=O)c2cccn2C)cc1`, with “inactive”; and `O=C(Oc1cccc(Br)c1)c1cccnc1`, with 12.6 µM (active); and `CCCN1C(=O)C2(/C(=C(\O)c3ccc4c(c3)OCCO4)C(=O)C(=O)N2CCCOC)c2ccccc21` (stereo not drawn), with “inactive”.
Same read-out and setting: then `COc1ccc(CNc2ncncc2-c2ccccc2CN(C)C)c(OC)c1`, with 15.8 µM (active).
Still for that read-out and setting: for `CCNc1nc(NCC)nc(ON=C(C)C)n1` the value was 14.1 µM (active).
Turning to `S=c1c2[nH]cnc2ncn1CCSc1ncnc2nc[nH]c12`, the activity, negative = inhibition is -16.9% [at 11.4 µM].
`CC12c3ccccc3C(c3ccccc31)C1C(=O)N(Cc3cccnc3)C(=O)C12` (stereo not drawn): the AC50 result was “inactive”.
Same read-out and setting: then `CCOc1ccc(N2C(=O)/C(=C/c3cc(OC)c(OC)c(OC)c3)N(CC(=O)OC)C2=S)cc1`, with “inactive”; and `Cc1ccc(CNC(=O)Cn2c(=O)oc3ccccc32)o1`, with 12.6 µM (active); and `CCOC(=O)Cn1nc(C)n(-c2ccc(C)cc2)c1=O`, with “inactive”.
On the same count and under the same terms, for `c1ccc(CCc2nc(-c3ccccc3)no2)cc1` the value was 2.82 µM (active).
The same measure, in the same setting: for `COC(=O)c1nn(-c2cccc(C(F)(F)F)c2)c(=O)cc1Sc1ccccn1` the value was 2.24 µM (active); for `Cc1cc2c(cc1S(N)(=O)=O)S(=O)(=O)CCC2`, “inactive”; for `CN(N=O)c1ccc(/C=C\c2ccnc3ccccc23)cc1`, 0.158 µM (active).
In the case of `COc1ccc(S(=O)(=O)N(CC(=O)NCC2CCCO2)c2ccc(F)cc2)cc1OC` (stereo not drawn), the AC50 entry is “inactive”.
Same read-out and setting: then `C1CCc2c(nc3nnnn3c2NC2CCCC2)C1`, with 11.2 µM (active); and `CCCCN(C)CCCNC(=O)CS(=O)Cc1nc(-c2ccc(OC)c(OC)c2)oc1C` (stereo not drawn), with “inactive”; and `CSc1nc(C)c(CCOC(=O)c2cccc(C)c2)c(=O)[nH]1`, with “inactive”.
Still for that read-out and setting: then `O=C(Nc1cccc(Cl)c1Cl)c1snnc1-c1ccccc1`, with 1.26 µM (active).
Turning to `C#CCCCO/N=C1/C[C@@H](O)[C@@H](O)[C@@H]2[C@@H]3C(=O)N(C[C@@H]4CCCO4)C(=O)[C@H]3CC[C@H]12`, the activity, negative = inhibition is -2.74% [at 11.4 µM].
In the case of `CN(CC(=O)N1CCN(c2ccccc2)CC1)S(=O)(=O)c1cnc[nH]1`, the AC50 entry is “inactive”.
With `FC(F)(F)c1nc2ccccc2nc1N/N=C\c1ccccc1`, the AC50 is 0.562 µM (active).
With `CC(C)(C)NC[C@H](O)COc1cccc2c1CCC(=O)N2`, the AC50 entry is “inactive”.
On the same count and under the same terms, then `Cn1c(=O)c2c(ncn2C[C@@H](O)CO)n(C)c1=O`, with “inactive”; and `c1ccc(-c2ccc(N3CCCC4(CCNCC4)C3)cc2)cc1`, with 10 µM (active); and `Cn1c[n+](C)cc1/C=N/O`, with “inactive”.
For the molecule `COc1ccc2nc(NC(=O)CSc3nnc(C)s3)sc2c1`, the AC50 is 2.82 µM (active).
The same measure, in the same setting: for `COc1cccc(Nc2ncc3nc(C)c(=O)n(Cc4cccs4)c3n2)c1` the value was 2.51 µM (active).
Same read-out and setting: for `COCC(=O)N1CCC2(CCN(Cc3ccccc3OC)CC2)CC1` the value was “inactive”.
Same read-out and setting: then `CN(Cc1ccco1)c1ncnc2ccc(-c3ccccc3Cl)cc12`, with 2 µM (active); and `c1ccc(CNc2ncncc2-c2ccoc2)cc1`, with 5.01 µM (active).
